# A selection: hits, their analogues and other compounds. The true share with any hit is near 21%.
# TDP1 cell noCPT = qHTS for Inhibitors of human tyrosyl-DNA phosphodiesterase 1 (TDP1): qHTS in cells in absence of CPT; DT40 Tdp1-/- hTDP1 cells, no CPT, ATP luminescence, 48 h; Potency, µM (series often up to 46.2 µM), for the others: at the top dose activity change, negative = growth inhibition, usual class: inhibitors; actives 15% (n = 420,000); AID 686978, 2013; further: potency means the concentration at half of the fitted maximal effect; on the % scale 0 is the no-effect control and ±100 the full control effect; nearly all actives have a fitted effect of over 55% in size
#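 Chicken DT40 Tdp1-/- cells complemented with human TDP1, screened without camptothecin (DMSO vehicle only), 400 cells/well. Compounds pin-transferred, cells incubated at 37 °C for at least 48 hr. Growth read as ATP-dependent luminescence (CellTiter-Glo, 30 min at RT).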
# D3 ag = agonists of human D3 dopamine receptor | D3R DiscoveRx beta-arrestin cells, luminescence, 90 min | actives 0.58% (n = 410,000) | max activation, %; in the data active means max activation above about 30%; further: 0% is about no effect
#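 Cells at 1500/well, incubated overnight, then treated with pinned compounds (dopamine as control) for 90 min at 37 degrees C. DiscoveRx reagent added for 30 - 60 minutes at room temperature; luminescence read.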
# DRD3 antagonist = blocks the human D3 dopamine receptor | P35462 | actives 2.5% (n = 360,000) | max response, negative = inhibition, % | D3R cells, DiscoveRx beta-arrestin luminescence, antagonist mode; hits give low values; in the data active means max response below about -50%; inconclusive means no clear call, values can overlap the other calls; further: on the % scale 0 is the no-effect control and ±100 the full control effect
#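 Cells expressing the human receptor were seeded at 1500 cells/well, incubated overnight at 37 degrees C in 5% CO2, then exposed to library compounds with dopamine controls for 90 minutes at 37 degrees C before luminescent detection.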
# DT40 TDP1 CPT = DT40-hTDP1 cell growth loss with CPT; chicken DT40 Tdp1-/-;hTDP1 cells + 20 nM CPT, ATP luminescence, 48 h; actives 12% (n = 420,000); Potency, µM (highest dose often 46.2 µM), without a hit: top-dose activity change, negative = growth inhibition, usual class: inhibitors; further: potency means the concentration at half of the fitted maximal effect; on the % scale 0 is the no-effect control and ±100 the full control effect; nearly all actives have a fitted effect of over 55% in size
#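 Cell growth measured by CellTiter-Glo luminescence after a minimum 48 h, 37 C compound exposure with 20 nM CPT in Tdp1-knockout DT40 cells stably expressing hTDP1, seeded 400/well; qHTS titration format.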
# ClpP mod = qHTS Assay for Activators of ClpP. Potency, µM (series often up to 57.5 µM), inactives show top-dose activity change, negative = active. AID 651965, 2013. actives 1.9% (n = 340,000). ATP-dependent Clp protease proteolytic subunit (Bacillus subtilis (strain 168)), P80244. purified B. subtilis ClpP, FRET peptide cleavage, 20 min; active means well fitted falling curve with a large enough effect; inconclusive means small, poorly fitted or top-dose-only effect; inactive means no such curve, though single readings can be large or run the other way; further: potency means the concentration at half of the fitted maximal effect; the source files actives as falling curves though it sought activators and does not explain the sign; nearly all actives have a fitted effect of over 65% in size
#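 ClpP 10 microg/mL final, pH 8 Tris/KCl buffer with BSA, glycerol, Tween-20; compound pinned in; FRET-FV substrate; RT 20 min; Ex320/Em430; ΔFRET vs ADEP 5.8 microM, DMSO, no enzyme.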
# IL1B secr inh = inflammasome signaling inhibition, IL-1 beta readout; THP-1 LPS/ATP IL-1B secretion, AlphaLISA, 16 h; hits give low values; activity change, % at 57.5 µM; actives 4.7% (n = 360,000); in the data active means activity change below about -50%; inconclusive means mostly about -30% to -49%; further: on the % scale 0 is the no-effect control and ±100 the full control effect
#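 THP-1 cells pretreated 1 hr with compounds (up to 57.5 uM final), then stimulated with LPS (250 ng/mL final) plus ATP (1.25 mM final); secreted IL-1B measured by AlphaLISA after 16 hr, decreased signal indicating inhibition.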
# Starred values were filed as active, the others as inactive; ? = inconclusive; . = no result given; [ ] = dose if it differs, or a comment. Unless noted, the call rests on the fitted dose curve; in most records, active means well fitted inhibition curve with a large enough effect; inconclusive means small, poorly fitted or top-dose-only effect; inactive means flat fitted curve, though single readings scatter.
SMILES,TDP1 cell noCPT,D3 ag,DRD3 antagonist,DT40 TDP1 CPT,ClpP mod,IL1B secr inh
O=C(O)c1cc(-n2nnnc2SCc2ccc([N+](=O)[O-])cc2)ccc1Cl,-10%,-7,-54*,21%,-1%,-1
Cc1nc2ccc(C(=O)Nc3ccc4c(c3)OCC(=O)N4)cn2c1N(C)C(=O)CCc1ccccc1,18µM*,-22,-11,?,-1%,-10
CCc1ccc(OCCNC(=O)c2cc(SC)ccc2Cl)cc1,?,-4,-29,?,-4%,-10
Cc1oc2ccc(O)c(CN3CCN(Cc4ccccc4)CC3)c2c1C(=O)Nc1cccc(Cl)c1C,-77%,2,.,16µM*,0%,.
CCOc1ccc2nc(NC(=O)c3cnc(C)cn3)sc2c1,21µM*,2,-11,15µM*,-2%,-10
CCCC1Oc2ccccc2C(=O)N(CC(=O)c2ccc3c(c2)OCCO3)C1=O (stereo unspecified),5%,5,16,-20%,-1%,-3
CCOc1cccc2cc(-c3nc4ccc(C(=O)O)cc4[nH]3)c(=O)oc12,-23%,1,.,5%,5%,.
O=C1N[C@H](Cc2ccccc2)COC(=O)[C@H](Cc2ccc(F)cc2)C/C=C\C[C@@H]1CC(=O)N(CCO)Cc1ccccc1,16µM*,-40,-57*,?,3%,?
COc1ccc(C)cc1NC(=O)c1cc(S(=O)(=O)NC2CCCCCC2)ccc1F,?,4,.,?,-27%,.
COc1ccc(OC)c(N=C2C(=O)Nc3ccccc32)c1,-1%,-7,-8,-6%,4%,9
CCN(CC)S(=O)(=O)c1cc(NC(=O)CCCOc2ccc(C(C)=O)cc2)ccc1C,18µM*,1,-23,?,-14%,-2
O=C(Cn1cc(SCc2ccc(C(F)(F)F)cc2)c2ccccc21)N1CCCCC1,23µM*,-3,.,?,-2%,.
COC(=O)c1ccc(C(=O)OC)c(NC(=O)CCS(=O)(=O)Cc2ccccc2)c1,7%,0,2,-4%,4%,9
CCN1C(=O)CC(N2CCN(c3ccc(C(=O)c4ccncc4)cc3)CC2)C1=O (stereo unspecified),-13%,-5,-6,?,-1%,17
CCCc1nnc(NC(=O)Cc2coc3cc(C)cc(C)c23)s1,-23%,5,.,-18%,-1%,.
O=C(NC(c1ccc(Cl)cc1)c1cccnc1)C1CCN(CCOc2ccc(Cl)cc2Cl)CC1 (stereo unspecified),?,-19,?,?,0%,0
CC(C)S(=O)(=O)N1CCN(c2ccnc3cc(Cl)ccc23)CC1,?,-2,-8,?,.,.
Cc1cc(Cl)ccc1NC(=O)CN1C(=O)C(=O)c2ccccc21,4.1µM*,-4,.,5.8µM*,0%,.
CCOc1ccc(S(=O)(=O)N2CCC(C(=O)NCc3ccccn3)CC2)cc1C,-22%,-9,-12,-10%,.,-25
CC(C)(C)OC(=O)N1CCN(C(=O)c2[nH]cnc2C(=O)N[C@@H](Cc2ccccc2)C(=O)OCc2ccccc2)CC1,?,0,-13,?,1%,-64*
Clc1ccc(-c2cn3ccccc3n2)cc1,-21%,-2,-11,-11%,5%,96
COc1cccc(Cn2c(CNC(=O)c3cc([N+](=O)[O-])ccc3Cl)nc3cccnc32)c1,?,-13,.,16µM*,-5%,.
CCOC(=O)C(=O)N(C)c1c(CC)nc2c(OCc3ccccc3C)cccn12,-22%,-5,0,-24%,0%,9
COc1cc(NC(=O)CCn2c(-c3ccccc3)cc(C(C)=O)c2C)cc(OC)c1,13µM*,0,.,?,-5%,.
CN1CCN(Cc2coc3c(Cl)cc(Cl)cc3c2=O)CC1,-22%,-4,-17,-7%,4%,-12
SMILES,TDP1 cell noCPT,D3 ag,DRD3 antagonist,DT40 TDP1 CPT,ClpP mod,IL1B secr inh
CC(C)CC(=O)O/N=C1\C(=O)N(c2ccccc2)c2ccccc21,23µM*,-2,-11,21µM*,-18%,-64*
COc1ccccc1C1CN(Cc2cccc3c2OCO3)Cc2ccccc2O1 (stereo unspecified),-18%,.,.,-124%[9.04 µM],.,.
COc1ccc(NC(=O)c2oc3ccccc3c2NC(=O)Cc2cccs2)c(OC)c1,?,-6,.,?,4%,.
COc1cccc(Cn2ccn(-c3ccc(F)cc3)c(=O)c2=O)c1,1%,2,.,-4%,0%,.
Cn1nc(C(C)(C)C)cc1NC(=O)Nc1cc(Cl)cc(Cl)c1,?,-9,12,16µM*,.,-98*
COc1ccc2[nH]c(C(=O)O)c(CCNC(C)=O)c2c1,7%,4,-19,-2%,8.9µM*,23
COc1ccc(C)cc1Nc1ncnc2c1c(-c1ccccc1)cn2-c1ccc(C)cc1,-22%,0,.,1%,5%,.
Cc1cc(C)cc(NC(=O)CCS(=O)(=O)c2cccc3nsnc23)c1,9%,5,.,-5%,-1%,.
Brc1ccc(CSc2ccc3nnc(-c4cccnc4)n3n2)cc1,21µM*,4,33,?,-4%,-21
COc1ccc(C(=O)C(C)OC(=O)c2sc(C)nc2C)cc1 (stereo unspecified),4%,0,3,-1%,2%,-11
C[C@H](NC(=O)c1ncn2c1C(=O)NC[C@H]2C)c1ccccc1,-3%,1,0,7%,-1%,-7
N#CC(C#N)=C1C(=O)N(CCN2CCCCC2)c2ccccc21,18µM*,-14,0,16µM*,.,?
Cc1ccc(S(=O)(=O)N2CCC(C(=O)Nc3ccccc3N3CCCC3)CC2)cc1C,?,-6,-8,-21%,2%,-2
CCCCN1C(=O)C(CC(=O)NC(c2ccccc2)c2ccccc2)CC(C(=O)N(CC)CC)=C1C (stereo unspecified),21µM*,0,-16,18µM*,1%,?
